# Where “and” joins values, the source holds several entries; their conditions need not be identical. Identical values can stand only once. About 83,000 compounds went through this panel and 20% of them were active in at least one assay; those are over-represented in the sample as a whole.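 Method: cells in 96-well plates; compound added at one concentration; 48 h incubation; percent growth measured; values under 10 scored active.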 Calls of active or inactive are those of the source.
# Tested on: MDA-MB-468 breast
# Assay: NCI-60 one-dose screen, 48 h (100 = growth as untreated, 0 = no growth, -100 = all killed)
# Conditions: 10 µM unless noted
row,Compound,growth
1,Cc1c(C(N)=O)sc2nc(C)n(/N=c3\scc(-c4ccccc4)n3Cc3ccccc3)c(=O)c12,79.9% (inactive)
2,COc1ccc2[nH]cc(-c3nc(N)nnc3-c3cn(C)c4ccc(Br)cc34)c2c1,-31.3% (active)
3,COc1cc2nc(-c3ccc(C(F)(F)F)cc3)cc(OCCCN3CCOCC3)c2cc1OC,49.4% (inactive)
4,O=C1C=CC(=O)N1c1cccc2c1CCCC2,95.1% (inactive)
5,CCc1cccc(CC)c1NC(=O)c1sc2nc3c(cc2c1N)CCCC3,79.3% (inactive)
6,CN(C)c1ccc(/C=N\NC(=O)c2ccc3nc(-c4ccc(Cl)cc4)[nH]c3c2)cc1,76.1% (inactive)
7,CCCCCCCCCCCCNc1ncnc2[nH]ncc12,55.7% (inactive)
8,NC1C2CCC1CN(c1cnc(C(=O)Nc3cc(F)cc4cccnc34)cn1)C2 (stereo not given),-4.02% (active)
9,COc1ccc(NC(=O)Nc2ccc(Nc3nc(C)cc(Nc4ccc(C)cc4)n3)cc2)cc1,-68.9% (active)
10,N=C(N)c1ccc(-c2ccc(-c3ccc(Cl)cc3)s2)nc1,-56.4% (active)
11,COc1ccc(-c2ccc(-c3ccc(C(=N)N)cn3)s2)cc1Cl,-68.5% (active)
12,O=c1c2ccccc2n(C[C@H]2CO2)c2ccccc12,-7.32% (active)
13,CCN(CC)Cc1cc(C=C2C(=O)NC(=S)NC2=O)cc(OC)c1O,108% (inactive)
14,Cc1ccc(C)c2c1sc1nc(N3CCOCC3)c(C#N)c(=O)n12,86.9% (inactive)
15,CN(C)CCN1C(=O)c2cccc3c(-c4ccc5ncn(C6CCCCC6)c5c4)ccc(c23)C1=O,4.33% (active)
16,CCCCCc1cc[n+](CC(=O)c2ccccc2)cc1,86.9% (inactive) and 76% (inactive)
17,CCCCCCCCCCCC(=O)C(CCCCCCCCCC)C(=O)Nc1ccccc1 (stereo not given),109% (inactive)
18,COc1ccc2cc(Cn3cc[n+](Cc4ccc5ccccc5c4)c3)ccc2c1,-22.9% (active)
19,COc1cc2c3c(n(CCCCNCCCn4c5c(c6cc(OC)c(OC)cc6c4=O)C(=O)c4cc6c(cc4-5)OCO6)c(=O)c2cc1OC)-c1cc2c(cc1C3=O)OCO2,97.7% (inactive)
20,N#Cc1c(NCc2ccccc2I)sc2c1CCCCC2,97.1% (inactive)

row,Compound,growth
1,O=C(O)Cc1cccc(=O)c(O)c1C(=O)O,105% (inactive)
2,CO/N=C/C=C\C(=O)N/C=C/C[C@H]1/C=C/[C@H](O)/C=C\C=C\c2cccc(O)c2C(=O)O1,59.1% (inactive) and 46.3% (inactive)
3,COc1cc2ncnc(Nc3ccc(Oc4ccnc(C)c4)c(C)c3)c2cc1NC(=O)CC1CCSS1 (stereo not given),-67% (active)
4,CCCCCCOc1ccc(C(=N)N(CCCC)CCCC)c2ccccc12,-82.3% (active)
5,CC(=O)OC(c1ccccc1)C1CCOC1=O (stereo not given),80.8% (inactive)
6,COc1ccc(Nc2ncc(C(N)=O)c(NCCCNC(=O)C3CCC3)n2)cc1,33.1% (inactive)
7,CCCCCCCCCCCCS(=O)CC(C)O (stereo not given),106% (inactive)
8,CCOC(=O)c1sc(NCC(=O)Nc2cccc([N+](=O)[O-])c2)c(C(=O)OCC)c1C,-47.4% (active)
9,Fc1ccc(-c2cc3nc(C(Cl)Cl)nc(-c4cccs4)n3n2)cc1,-46.8% (active)
10,Nc1ncc(-c2cnn(C3CCNCC3)c2)cc1-c1nc2cc(Cl)ccc2o1,-94.3% (active)
11,O=C1/C=C/[C@@H](O)[C@@H]2C[C@@H](O)C[C@H]2/C=C/CCC[C@H](CCc2ccc(NC(=S)Nc3ccc4c(c3)C(=O)OC43c4ccc(O)cc4Oc4cc(O)ccc43)cc2)O1,-17.5% (active)
12,COC(=O)C1NC(=S)N(c2ccc(Cl)cc2)C1/C=C/c1ccccc1 (stereo not given),108% (inactive)
13,CC1(C)CC[C@]2(CO)CC[C@]3(C)[C@H](CC[C@@H]4[C@@]5(C)CCCNC(C)(C)[C@@H]5CC[C@]43C)[C@H]2[C@H]1O,71.3% (inactive)
14,Nc1nc(N)c2cc(S(=O)(=O)c3cccc(C(F)(F)F)c3)ccc2n1,38.9% (inactive)
15,O=c1[nH]c(=O)[nH]c(=S)[nH]1,95.8% (inactive)
16,COc1ccc(-n2nnc(C(=O)NCCc3c[nH]c4ccc(F)cc34)c2C)cc1,109% (inactive)
17,O=C(NNC(=S)Nc1ccccc1)c1ccncc1,122% (inactive)
18,CCOC(=O)c1cnn(CC(O)c2ccc(F)cc2)c1NC(=O)Nc1ccccc1F (stereo not given),85.8% (inactive)
19,CC(C)C[C@H](NC(=O)[C@@H](Cc1ccccc1)n1ccc(Nc2ccccc2)cc1=O)B(O)O,-19.8% (active)
20,O=C1/C=C/[C@@H](O)[C@@H]2C[C@@H](O)C[C@H]2/C=C/CCC[C@H](CO)O1,-20.1% (active)

# From PubChem BioAssay (NCI)
